Test results as given in the supplement of paper PMC6555819.

How the values were obtained:
Test in all cases: PBM binding z-score (relative to random genomic background probes); higher = stronger binding; sequences stand for … in GC…GCGATTGACAGCGTAGAATGAAGG
[1] = test system: FXR:RXRa (NR concentration 270 nM, RXRa partner concentration 90 nM)
Outline: (§1)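 Ligand-free nuclear receptor dimers were bound for 1 h to custom Agilent 4×180K protein-binding microarrays. Detection used antibodies against each partner (one per run). Binding z-scores rest on regression-normalized fluorescence, with random background probes as the reference.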

[2] = test system: LXRa:RXRa (NR concentration 270 nM, RXRa partner concentration 90 nM)
Outline: as §1

[3] = test system: LXRa homodimer (NR concentration 270 nM)
Outline: as §1

[4] = test system: LXRb:RXRa (NR concentration 270 nM, RXRa partner concentration 90 nM)
Outline: as §1

[5] = test system: LXRb homodimer (NR concentration 270 nM)
Outline: as §1

[6] = test system: PPARa:RXRa (NR concentration 270 nM, RXRa partner concentration 90 nM)
Outline: as §1

[7] = test system: PPARg:RXRa (NR concentration 180 nM, RXRa partner concentration 90 nM)
Outline: as §1

[8] = test system: PPARg:RXRa 270nM:90nM, anti-RXR (NR concentration 270 nM, RXRa partner concentration 90 nM)
Outline: as §1

[9] = test system: PPARg:RXRa 30nM:10nM, anti-RXR (NR concentration 30 nM, RXRa partner concentration 10 nM)
Outline: as §1

[10] = test system: PPARg:RXRa 90nM:30nM, anti-RXR (NR concentration 90 nM, RXRa partner concentration 30 nM)
Outline: as §1

[11] = test system: PPARg:RXRa DBDmut IVT, anti-RXR (DBD mutation: RXRa K156A/R161A, NR concentration 270 nM, RXRa partner concentration 90 nM)
Outline: as §1

[12] = test system: PPARg:RXRa IVT, anti-PPARg (NR concentration 270 nM, RXRa partner concentration 90 nM)
Outline: as §1

[13] = test system: PPARg DBDmut:RXRa IVT, anti-PPARg (DBD mutation: PPARg1 K132A/R137A, NR concentration 270 nM, RXRa partner concentration 90 nM)
Outline: as §1

[14] = test system: PPARg DBDmut IVT, anti-PPARg (DBD mutation: PPARg1 K132A/R137A, NR concentration 270 nM)
Outline: as §1

[15] = test system: PPARg homodimer (NR concentration 180 nM)
Outline: as §1

[16] = test system: PXR:RXRa (NR concentration 270 nM, RXRa partner concentration 90 nM)
Outline: as §1

[17] = test system: PXR homodimer (NR concentration 270 nM)
Outline: as §1

[18] = test system: RARa:RXR (NR concentration 270 nM, RXRa partner concentration 90 nM)
Outline: as §1

[19] = test system: RARa homodimer (NR concentration 270 nM)
Outline: as §1

[20] = test system: RARb:RXRa (NR concentration 270 nM, RXRa partner concentration 90 nM)
Outline: as §1

Sequence	PBM binding z-score [1]	PBM binding z-score [2]	PBM binding z-score [3]	PBM binding z-score [4]	PBM binding z-score [5]	PBM binding z-score [6]	PBM binding z-score [7]	PBM binding z-score [8]	PBM binding z-score [9]	PBM binding z-score [10]	PBM binding z-score [11]	PBM binding z-score [12]	PBM binding z-score [13]	PBM binding z-score [14]	PBM binding z-score [15]	PBM binding z-score [16]	PBM binding z-score [17]	PBM binding z-score [18]	PBM binding z-score [19]	PBM binding z-score [20]
CCGACTGGGGCAGATAGGTTACCATACCATCCGG	-0.431	-0.25	0.171	-0.154	-1.16	0.179	0.914	0.44	-0.164	-0.0542	1.48	1.4	-1.44	-0.883	0.00162	-0.407	-0.499	0.117	-0.193	0.804
GCGACTGGGGCAAAGCAGGTTACCATAAGGTTGG	1.14	0.088	-0.593	0.0291	-1.39	1.15	1.19	1.12	-0.898	0.47	4.62	3.61	-0.534	-0.872	-0.306	0.415	-0.59	0.0364	-0.818	0.93
TCTTGTAGATCAAAGGTTAAGATAGCCGAAGCCT	1.76	2.11	0.243	2.23	0.104	4.83	8.74	8.06	8.48	9.71	2.14	4.36	0.743	0.848	2.49	2.29	-0.253	3.37	0.787	1.98
GCTTGTAGATCAAGGTGAAGAAAGACTAAGCTAA	-0.249	-0.317	-0.489	-0.225	-0.819	0.597	0.122	0.939	0.103	0.281	1.63	1.6	-0.514	-0.503	-0.575	-0.352	-0.243	-0.339	-0.424	0.0933
CCGACTGGGGCAAAGGTTAGCATACTCAGTACGA	0.945	0.762	-0.315	1.27	-1.29	4.88	10.7	8.69	9.08	9.54	4.94	4.9	-0.151	-1.37	1.58	1.47	-0.542	2.78	-0.0647	1.99
AGAATGAGGTTACCAAAGATCAGGGCAACGCTTG	2.12	6.55	-0.189	3.11	-0.372	3.61	3.06	3.12	1.15	2.34	3.79	3.77	0.564	0.291	0.848	1.81	-0.116	2.47	-0.187	2.43
CCTGCTAGGTCAATGGTCGGCTAAAGCAGCTCGC	2.91	2.29	0.0582	1.14	-0.355	2.95	3.48	4.34	1.27	3.38	4.15	4	-0.289	-0.553	1.3	0.918	-0.868	1.47	0.0604	3.73
TATCCTAGGTCATTGGGCCAGTATAGTACGCATC	4.8	6.02	5.49	3.44	2.48	4.44	5.45	4.94	2.33	4.11	4.13	5.49	1.68	3.21	2.35	2.21	0.746	2.96	0.931	3.98
GGTAGCAGGCCATTTGGGTCACTCAATGACGGGC	0.428	0.0822	-0.186	0.118	-0.593	1.49	0.828	0.694	-0.356	0.275	0.966	2.81	-0.125	-0.507	0.75	0.505	-0.0413	0.741	-0.36	1.75
ATATTTAGGTTAGCTGGGGTCATTCAGACTAGGC	4.36	5.53	3.69	4.89	2.59	4.96	4.2	4.63	1.88	3.88	5.87	4.88	2.64	2.22	3.24	6.14	5.08	5.14	3.11	3.21
GCAGACAGATGAAACGCAGGTAACTCAGGGTGGC	-0.734	-0.704	-0.594	-0.986	-1.14	-0.624	0.616	-0.641	-0.438	-0.564	-0.362	-0.767	-1.03	-0.761	-1.19	-0.681	-0.52	-0.161	-0.884	-1.1
ATCTCTAGATAACCAAGTTCAGTGAATGCCGAAC	0.0637	0.348	0.591	0.348	0.0515	-0.00769	0.236	-0.141	0.124	-0.0247	-0.316	0.0781	0.627	0.782	0.44	1.1	1.09	0.424	0.885	0.556
TTACCAAGGTGAGCTGAGTTCGTTGATCCAACTC	0.596	0.237	-0.394	-0.0256	-1.28	0.596	-0.321	0.146	-0.237	0.19	1.27	1.51	-0.265	-0.637	-0.679	5.28	2.22	0.594	-0.779	1.04
TCCTGTAGATCAACAGGAGGTTAAGAAAGATCGA	-0.0851	1.1	0.0543	0.973	-0.977	1.28	-0.00253	1.25	2.01	1.49	0.771	0.245	-0.0559	0.308	0.0427	0.654	-0.17	1.02	-0.715	0.535
